# From article PMC5540273 (PLoS ONE, 2017)
# Test system: T1, MRCKB
# T1 construct: gene CDC42BPB
# Settings: concentration: 1 μM, replicates: in singlicate; n = 1
# 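Also: KINOMEscan kinase panel screen.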
row,Compound,%Inh [%]
1,COc1ccc(Nc2nccc(N3CCC(NC(=O)Nc4cccc(C(C)=O)c4)C3)n2)cc1 (centres unmarked) [GSK1379731],0
2,Fc1ccc(-c2nn3c(OCC(F)(F)F)cccc3c2-c2ccncc2)cc1 [GW514784],32
3,Cc1cn2c(=O)cc(N3CCOCC3)nc2n1Cc1cccc(Cl)c1Cl [GSK2334006],8
4,Fc1ccc(-c2ncn(CCCN3CCOCC3)c2-c2cccnc2)cc1 [SB-211743],19
5,C[C@@H](Oc1cc(-n2cnc3ccc(NC(=O)NC(C)(C)C)cc32)sc1C(N)=O)c1ccccc1Cl [GSK346294],5
6,Cc1ccc(C(=O)NCC(N)=O)cc1-n1c(C)cc(OCc2ccc(F)cc2F)c(Br)c1=O,12
7,c1ccc(-c2n[nH]cc2-c2ccnc3ccccc23)nc1 [GW271431],13
8,O=C1Cc2cc(Nc3nc(NCc4cccc(S(=O)(=O)C(F)(F)F)c4)ncc3C(F)(F)F)ccc2N1,10
9,NCC(NC(=O)c1cc(-c2cn[nH]c2)c(-c2ccnc3[nH]ccc23)s1)c1ccccc1.O=C(O)C(F)(F)F.O=C(O)C(F)(F)F (centres unmarked) [GSK1325775],98.6
10,COc1ccc(Nc2nccc(N3CCC(NC(=O)Nc4cc(C)ccc4C)C3)n2)cc1 (centres unmarked) [GSK1379741],0
11,CC(C)Oc1ccc2c(-c3ccnc(Nc4ccc(N5CCN(C)CC5)cc4)n3)cnn2n1 [GW696155],0
12,O=C(c1ccc(-c2cc(-c3c[nH]nc3-c3ccccn3)ccn2)cc1)N1CCOCC1 [GW812171],12
13,CN(C(=O)c1ccc(-c2cc(-c3c[nH]nc3-c3ccccn3)ccn2)cc1)C1CCOCC1 [GW810083],10
14,O=C(Nc1cccc(-c2nn3ncccc3c2-c2ccnc(Nc3cccc(C(F)(F)F)c3)n2)c1)c1c(F)cccc1F [GSK299495],68
15,Cl.Oc1cccc(Nc2ccnc3cc(-c4ccncc4)ccc23)c1 [GW494601],0
16,O=c1cc(N2CCOCC2)nc2n(Cc3cccc(F)c3)ccn12 [GSK2297430],0

row,Compound,%Inh [%]
1,COc1ccc(CNC(=O)NC2CCN(c3ccnc(Nc4ccc(OC)cc4)n3)C2)cc1 (centres unmarked) [GSK1379727],4
2,CCc1nc(-c2cccc(C)c2)c(-c2ccnc(NCc3ccccc3)c2)s1,0
3,CCc1ccnc(/C=C/c2n[nH]c3cc(Sc4ccccc4C(=O)NC)ccc23)c1,1
4,Cc1nnc(-c2ccc(C)c(-c3ccc(C(=O)Nc4ccc(NS(C)(=O)=O)cc4)cc3)c2)o1 [GW702865],0
5,Cc1nnc(-c2ccc3ncc(-c4ccc(S(C)=O)cc4)n3c2)o1 (centres unmarked),0
6,CC(=O)Nc1ccc(COc2ccc(Nc3ccnc4cc(-c5ccccn5)ccc34)cc2)cc1.Cl [GW440148],0
7,CCn1cnc2c(N)ncnc21 [GW345098],2
8,Cc1nnc(-c2ccc3occ(-c4ccc(C(C)O)cc4)c3c2)o1 (centres unmarked),0
9,O=c1cc(N2CCOCC2)nc2n(Cc3cccc(Cl)c3Cl)c(C3CC3)nn12 [GSK2358994],0
10,O=C(NCCCN1CCOCC1)c1cccc(Nc2nccc(Nc3ccc(Oc4ccccc4)cc3)n2)c1 [GW663929],0
11,[2H]C([2H])(c1cccc(C(F)(F)F)c1C)n1ccn2c(=O)nc(N3CCOCC3)cc12 [GSK2336394],0
12,NS(=O)(=O)CCc1cccc(Nc2nccc(-c3c(-c4cccc(NC(=O)c5c(F)cccc5F)c4)nn4ccccc34)n2)c1 [GSK336735],96.2
13,CN1c2ccc(NCc3ccc(F)cc3)cc2-c2c(cnn2C)S1(=O)=O,0
14,COCCNC(=O)c1ccc(-c2cc(C(=O)NC3CC3)cc(F)c2C)cc1 [GW868318],14
15,N#Cc1ccc(-c2cc(-c3c[nH]nc3-c3ccccn3)ccn2)cc1 [GW693028],0
16,O=C(NOCC1CC1)c1ccc(F)c(F)c1Nc1ccc(I)cc1Cl,0
